Results: PubChem BioAssay (NCATS)
Results filed as inconclusive are left out. Activity calls are given as the source filed them. The call rests on the fitted dose curve; in most records, active means well fitted cell-killing curve with a large enough effect; inconclusive means small, poorly fitted or top-dose-only effect, or effect the other way; inactive means flat fitted curve, though single readings scatter. Where a SMILES comes first, the peptide text is derived from it. [ ]: non-standard residue; d: D form. Hyp = O=C(O)[CH]1C[CH](O)CN1; Phe(ol) = N[CH](CO)Cc1ccccc1; Iva = CC[C](C)(N)C(=O)O; Aib = CC(C)(N)C(=O)O

Columns and labels:
Assay in all cases: Primary qHTS to identify gynecologic anti-cancer compounds using libraries of approved drugs and bioactive compounds (AID 1345084); further: nearly all actives have a fitted effect of over 55% in size
C33A = details: Gynecologic cancer cell panel viability, ATPlite luminescence, 48 h; series mostly up to 57.5 µM
Summary of the method: (§1)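 Cells, 1,000 per well, plated 16 h, then exposed 48 h at 37 C to compounds. Viability by ATPlite luminescence after 15 min at room temperature.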

CAOV3 = details: Gynecologic cancer cell panel viability, ATPlite luminescence, 48 h; series mostly up to 57.5 µM
Summary of the method: as §1

CASKI = details: Gynecologic cancer cell panel viability, ATPlite luminescence, 48 h; series mostly up to 57.5 µM
Summary of the method: as §1

Es-2 = details: Gynecologic cancer cell panel viability, ATPlite luminescence, 48 h; series mostly up to 57.5 µM
Summary of the method: as §1

HeLa = details: Gynecologic cancer cell panel viability, ATPlite luminescence, 48 h; series mostly up to 57.5 µM
Summary of the method: as §1

Hek293T = details: Gynecologic cancer cell panel viability, ATPlite luminescence, 48 h, control line for the selectivity index; series mostly up to 57.5 µM
Summary of the method: as §1

JEG-3 = details: Gynecologic cancer cell panel viability, ATPlite luminescence, 48 h; series mostly up to 57.5 µM
Summary of the method: as §1

OV90 = details: Gynecologic cancer cell panel viability, ATPlite luminescence, 48 h; series mostly up to 57.5 µM
Summary of the method: as §1
On the % scale 0 is the no-effect control and ±100 the full control effect.

O=S(=O)(Cc1ccccc1)Nc1ccc(-c2ccc3c(cnn3-c3ccc(F)cc3)c2)c(C(F)(F)F)c1
inactive: Potency (C33A) | Potency (CAOV3) | Potency (CASKI) | Potency (Es-2) | Potency (HeLa) | Potency (Hek293T) | Potency (JEG-3) | Potency (OV90)

CC1(C)CC[C@]2(C(=O)O)[C@H](O)C[C@]3(C)C(=CCC4[C@@]5(C)CC[C@H](O[C@@H]6O[C@H](CO[C@@H]7OC[C@H](O)[C@H](O)[C@H]7O[C@@H]7OC[C@H](O)[C@H](O)[C@H]7O)[C@@H](O)[C@H](O)[C@H]6O)C(C)(C)C5CC[C@]43C)[C@@H]2C1 (some centres undefined)
inactive: activity change, negative = cytotoxicity (C33A) 3.19% [at 11.6 µM] | activity change, negative = cytotoxicity (CAOV3) 6.12% [at 11.6 µM] | activity change, negative = cytotoxicity (CASKI) -7.68% [at 11.6 µM] | activity change, negative = cytotoxicity (Es-2) -0.336% [at 11.6 µM] | activity change, negative = cytotoxicity (HeLa) -1.57% [at 11.6 µM] | activity change, negative = cytotoxicity (Hek293T) -1.34% [at 11.6 µM] | activity change, negative = cytotoxicity (JEG-3) 14% [at 11.6 µM] | activity change, negative = cytotoxicity (OV90) 2.79% [at 11.6 µM]

COc1ccc(NC(=O)C2C[C@H](C)CC[C@H]2C(C)C)cc1 (some centres undefined)
inactive: Potency (C33A) | Potency (CAOV3) | Potency (CASKI) | Potency (Es-2) | Potency (HeLa) | Potency (Hek293T) | Potency (JEG-3) | Potency (OV90)

C=C1C(=O)OC2CC3(C)C(O)C(=O)C=C(C)C3CC12 (centres undefined)
inactive: Potency (C33A) | Potency (CAOV3) | Potency (CASKI) | Potency (Es-2) | Potency (HeLa) | Potency (Hek293T) | Potency (JEG-3) | Potency (OV90)

CNCCN1CCC(c2cc(CN(C)C(=O)c3cccc(Oc4ccccc4)c3)ccn2)CC1
inactive: Potency (C33A) | Potency (CAOV3) | Potency (CASKI) | Potency (Es-2) | Potency (HeLa) | Potency (Hek293T) | Potency (JEG-3) | Potency (OV90)

C=C[C@](C)(O)CC[C@H]1C(C)=CC(=O)[C@H]2C(C)(C)CCC[C@]12C
inactive: Potency (C33A) | Potency (CAOV3) | Potency (CASKI) | Potency (Es-2) | Potency (HeLa) | Potency (Hek293T) | Potency (JEG-3) | Potency (OV90)

CCc1ccc(-c2nc(CSCC(=O)NCCc3ccccc3)c(C)o2)cc1
inactive: Potency (C33A) | Potency (CAOV3) | Potency (CASKI) | Potency (Es-2) | Potency (HeLa) | Potency (Hek293T) | Potency (JEG-3) | Potency (OV90)

CC1(C)CC[C@]2(C(=O)O)CC[C@]3(C)C(=CCC4[C@@]5(C)C[C@@H](O)[C@H](O)[C@@](C)(CO)C5CC[C@]43C)[C@@H]2[C@@H]1O (some centres undefined)
inactive: Potency (C33A) | Potency (CAOV3) | Potency (CASKI) | Potency (Es-2) | Potency (HeLa) | Potency (Hek293T) | Potency (JEG-3) | Potency (OV90)

CCC(C)(NC(=O)C(CCC(N)=O)NC(=O)C1CC(O)CN1C(=O)C(C)(C)NC(=O)C(C)(C)NC(=O)C(CC(C)C)NC(=O)CNC(=O)C(NC(=O)C(C)(C)NC(=O)C(C)(C)NC(=O)C(C)(C)NC(=O)C(Cc1ccccc1)NC(C)=O)C(C)C)C(=O)N1CC(O)CC1C(=O)NC(C)(C)C(=O)NC(CO)Cc1ccccc1 (centres undefined) (Ac-F[Aib][Aib][Aib]VGL[Aib][Aib][Hyp]Q[Iva][Hyp][Aib][Phe(ol)]; configuration not given here)
inactive: activity change, negative = cytotoxicity (C33A) -28.9% [at 6.55 µM] | activity change, negative = cytotoxicity (CAOV3) -2.26% [at 6.55 µM] | activity change, negative = cytotoxicity (CASKI) -19.9% [at 6.55 µM] | activity change, negative = cytotoxicity (Es-2) -0.689% [at 6.55 µM] | activity change, negative = cytotoxicity (HeLa) -3.33% [at 6.55 µM] | activity change, negative = cytotoxicity (Hek293T) -7.78% [at 6.55 µM] | activity change, negative = cytotoxicity (JEG-3) -14.6% [at 6.55 µM] | activity change, negative = cytotoxicity (OV90) -17.1% [at 6.55 µM]

C=C1C(=O)O[C@@H]2C[C@H](C)C3=CC(=O)[C@H](O)[C@@]3(C)C[C@H]12
inactive: Potency (C33A) | Potency (CAOV3) | Potency (CASKI) | Potency (Es-2) | Potency (HeLa) | Potency (Hek293T) | Potency (JEG-3) | Potency (OV90)

O=C(N[C@H](Cc1cscn1)C(=O)N[C@@H](CC1CCCCC1)[C@@H](O)[C@@H](O)C1CC1)c1nc2ccccc2[nH]1
inactive: Potency (C33A) | Potency (CAOV3) | Potency (CASKI) | Potency (Es-2) | Potency (HeLa) | Potency (Hek293T) | Potency (JEG-3) | Potency (OV90)

COc1ccc([C@H]2Cc3cccc(O)c3C(=O)O2)cc1OC
inactive: Potency (C33A) | Potency (CAOV3) | Potency (CASKI) | Potency (Es-2) | Potency (HeLa) | Potency (Hek293T) | Potency (JEG-3) | Potency (OV90)

CC(C)=CCc1cc2c(cc1O)OC[C@H]1c3ccc(O)cc3O[C@@H]21
inactive: Potency (C33A) | Potency (CAOV3) | Potency (CASKI) | Potency (Es-2) | Potency (HeLa) | Potency (Hek293T) | Potency (JEG-3) | Potency (OV90)

Cn1ncnc1[C@@H]1c2n[nH]c(=O)c3cc(F)cc(c23)N[C@H]1c1ccc(F)cc1
inactive: Potency (C33A) | Potency (CAOV3) | Potency (CASKI) | Potency (Es-2) | Potency (HeLa) | Potency (Hek293T) | Potency (JEG-3) | Potency (OV90)

C[C@]12CC[C@@H]3c4ccc(O)c(O)c4CC[C@H]3[C@@H]1CCC2=O
inactive: Potency (C33A) | Potency (CAOV3) | Potency (CASKI) | Potency (Es-2) | Potency (HeLa) | Potency (Hek293T) | Potency (JEG-3) | Potency (OV90)

COc1ccc(C2Oc3c(OC)cc(CCCO)cc3C2COC2OC(CO)C(O)C(O)C2O)cc1OC (centres undefined)
inactive: Potency (C33A) | Potency (CAOV3) | Potency (CASKI) | Potency (Es-2) | Potency (HeLa) | Potency (Hek293T) | Potency (JEG-3) | Potency (OV90)

C=C1CC[C@@H]2[C@](C)(CO)[C@H](O)CC[C@@]2(C)[C@@H]1C/C=C1/C(=O)OCC1OC(=O)/C(=C/CO)C(O)C[C@@H]1C(=C)CC[C@@H]2[C@](C)(CO)[C@H](O)CC[C@]21C (some centres undefined)
inactive: Potency (C33A) | Potency (CAOV3) | Potency (CASKI) | Potency (Es-2) | Potency (HeLa) | Potency (Hek293T) | Potency (JEG-3) | Potency (OV90)

C=C1C(=O)OC2C3=C(C)C(=O)CC3C(C)CC(O)C12 (centres undefined)
inactive: Potency (C33A) | Potency (CAOV3) | Potency (CASKI) | Potency (Es-2) | Potency (HeLa) | Potency (Hek293T) | Potency (JEG-3) | Potency (OV90)
